From PubChem BioAssay AID2283131 (EPA ToxCast)
Records with an inconclusive call do not appear. Active and inactive are the calls of the source. The calls were made as follows: active = hit-call score of the fitted dose curve at least 0.9, where 1 is the maximum; inconclusive = response in the unintended direction; inactive = score below 0.9.

Target: human Bruton's Tyrosine Kinase (BTK), BTK (gene 695) (UniProt Q06187)
Test: NVS_ENZ_hBTK: NovaScreen (NVS) Enzymatic Assay for human Bruton's Tyrosine Kinase (BTK)
Method: NVS_ENZ_hBTK is a biochemical, single-readout assay that uses extracted gene-proteins in a cell-free assay. Measurements were taken 1 hour after chemical dosing in a 96-well plate.NVS_ENZ_hBTK is one of one assay component(s) measured or calculated from the NVS_ENZ_hBTK assay. It is designed to make measurements of enzyme activity, a form of enzyme reporter, as detected with fluorescence intensity signals by Fluorescence and electrophoretic mobility shift technology.Data from the assay component NVS_ENZ_hBTK was analyzed into 1 assay endpoint. This assay endpoint, NVS_ENZ_hBTK, was analyzed in the positive analysis fitting direction relative to DMSO as the negative control and baseline of activity. Using a type of enzyme reporter, loss-of-signal activity can be used to understand changes in the enzymatic activity as they relate to the gene BTK. Furthermore, this assay endpoint can be referred to as a primary readout, because this assay has produced multiple assay endpoints where this one serves a enzymatic activity function. To generalize the intended target to other relatable targets, this assay endpoint is annotated to the kinase intended target family, where the subfamily is non-receptor tyrosine kinase. […]

human Bruton's Tyrosine Kinase (BTK), BTK (gene 695), sequence (Q06187 whole entry, looked up): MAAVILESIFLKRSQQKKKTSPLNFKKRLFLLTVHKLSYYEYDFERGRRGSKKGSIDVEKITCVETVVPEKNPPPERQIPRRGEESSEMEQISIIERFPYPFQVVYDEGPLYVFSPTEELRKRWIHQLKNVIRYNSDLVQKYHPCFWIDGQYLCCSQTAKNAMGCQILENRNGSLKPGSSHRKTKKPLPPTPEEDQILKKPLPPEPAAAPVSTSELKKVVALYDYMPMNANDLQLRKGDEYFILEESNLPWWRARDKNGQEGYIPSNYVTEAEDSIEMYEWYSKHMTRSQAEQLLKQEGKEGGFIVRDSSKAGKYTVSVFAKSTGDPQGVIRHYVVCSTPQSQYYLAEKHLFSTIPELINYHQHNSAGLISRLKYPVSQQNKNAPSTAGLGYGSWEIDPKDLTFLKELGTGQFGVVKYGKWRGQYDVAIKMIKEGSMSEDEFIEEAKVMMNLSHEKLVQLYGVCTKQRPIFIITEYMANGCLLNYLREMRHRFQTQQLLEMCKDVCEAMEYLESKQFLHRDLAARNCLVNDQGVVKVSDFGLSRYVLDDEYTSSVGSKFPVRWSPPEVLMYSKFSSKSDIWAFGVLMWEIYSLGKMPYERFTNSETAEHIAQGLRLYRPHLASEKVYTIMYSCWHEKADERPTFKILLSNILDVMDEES

Row | Structure (SMILES) | AC50 | outcome
1 | S=C([S-])NCCNC(=S)[S-].[Mn+2] | 45.5 µM (active) | 
2 | COCCO |  | inactive
